# Most compounds without a hit are left out; they make up all but 3.6% or so of the library.
# Anthrax LF inh2 = anthrax lethal factor protease inhibition; P15917; inhibition, % at 10 µM; multiplex microsphere protease cleavage assay, LF; 0.12% of 360,000 active; further: plate controls were buffer without enzyme for full effect and enzyme alone for no effect
# Target sequence (P15917 whole entry, looked up): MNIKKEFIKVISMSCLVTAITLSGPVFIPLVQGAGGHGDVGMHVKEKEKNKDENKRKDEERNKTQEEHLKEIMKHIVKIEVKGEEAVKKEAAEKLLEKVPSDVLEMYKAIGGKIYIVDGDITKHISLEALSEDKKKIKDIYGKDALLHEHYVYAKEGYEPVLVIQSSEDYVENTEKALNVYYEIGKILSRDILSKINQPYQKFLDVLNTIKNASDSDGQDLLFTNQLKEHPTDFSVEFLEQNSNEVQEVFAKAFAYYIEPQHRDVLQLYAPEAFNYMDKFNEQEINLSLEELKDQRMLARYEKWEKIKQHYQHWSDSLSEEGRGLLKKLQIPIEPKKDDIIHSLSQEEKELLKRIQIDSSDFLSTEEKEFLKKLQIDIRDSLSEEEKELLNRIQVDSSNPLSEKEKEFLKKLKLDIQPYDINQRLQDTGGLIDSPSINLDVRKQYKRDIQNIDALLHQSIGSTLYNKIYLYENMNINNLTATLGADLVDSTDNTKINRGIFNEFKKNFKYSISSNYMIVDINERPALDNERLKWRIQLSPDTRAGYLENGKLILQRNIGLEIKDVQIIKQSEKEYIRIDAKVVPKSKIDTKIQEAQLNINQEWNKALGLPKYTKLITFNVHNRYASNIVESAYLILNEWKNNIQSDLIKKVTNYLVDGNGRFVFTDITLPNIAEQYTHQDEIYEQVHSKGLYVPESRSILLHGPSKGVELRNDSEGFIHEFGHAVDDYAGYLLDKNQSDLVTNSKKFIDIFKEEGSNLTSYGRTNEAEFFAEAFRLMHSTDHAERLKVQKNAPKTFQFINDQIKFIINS
# SARS 3CLpro inh = SARS-CoV 3CLpro protease inhibition; P0C6X7; recombinant SARS-CoV 3CLpro, quenched FRET peptide cleavage; inhibition, % at 6 µM; 0.14% of 290,000 active; AID 1706; in the data active means inhibition above about 12%
# Bead autofluor = compound fluorescence in toxin protease inhibitor counterscreen | 3.1% of 360,000 active | compound autofluorescence counterscreen, microsphere flow cytometry; hits give high values | fluorescence intensity (test concentration not listed); in the data active means fluorescence intensity above about 16000; inconclusive means no clear call, values can overlap the other calls
# BoNT A protease = blocks Botulinum neurotoxin A light chain protease. multiplex microsphere protease substrate cleavage, flow cytometry. inhibition, % at 10 µM. 0.17% of 360,000 active. AID 588499; further: plate controls were buffer without enzyme for full effect and enzyme alone for no effect
# BoNT F protease = blocks Botulinum neurotoxin F light chain protease | AID 588497 | Multiplex microsphere protease cleavage assay, flow cytometry | 0.22% of 360,000 active | inhibition, % at 10 µM; in the data active means inhibition above about 35%, passing the limit was not always enough; inconclusive means no clear call, values can overlap the other calls; further: plate controls were buffer without enzyme for full effect and enzyme alone for no effect
# BJeLR viability = BJeLR cell viability loss. inhibition, % (concentration not given with the values). BJeLR (HRASV12) viability, CellTiter-Glo ATP luminescence, 48 h. 0.17% of 300,000 active; in the data active means inhibition above about 50%; inconclusive means no clear call, values can overlap the other calls
# * marks the source's active call; other numbers are inactive results; ? = inconclusive; . = no result shown. Unless noted, no stated cut-off is given here; in the data, active means inhibition above about 30%; inconclusive means no clear call, values can overlap the other calls; inactive means below that.
SMILES,Anthrax LF inh2,SARS 3CLpro inh,Bead autofluor,BoNT A protease,BoNT F protease,BJeLR viability
Cc1cc(N2CCC(C)CC2)c(F)cc1[N+](=O)[O-],1.3,-3.1,24078*,-0.7,-1.8,1.1
Cc1ccc(CCC(=O)Nc2ccc(Cl)cc2Cl)o1,-4.8,.,3523,-0.5,-2.8,.
C(=N\N1CCN(Cc2cccc3ccccc23)CC1)/c1cccnc1,-11.2,3.3,20176*,7.0,5.1,1.6
Cn1c(=O)c2c(ncn2CCOC(=O)C(C)(C)Oc2ccc(Cl)cc2)n(C)c1=O,-2.8,.,4517,-0.8,-7.3,.
CC(=O)c1cccc(S(=O)(=O)N2CCCC(c3nc4c(nnn4Cc4cccc(Cl)c4)c(=O)[nH]3)C2)c1 (configuration not stated),-5.8,0.8,2978,-2.4,-12.8,-2.3
CCOC(=O)NC(Nc1nnc(C)s1)(C(=O)OCC)C(F)(F)F (configuration not stated),-3.7,0.8,3871,-0.1,-1.7,-3.6
O=C(CS(=O)c1cccc(C(F)(F)F)c1)Nc1ccc(Cl)cc1Cl (configuration not stated),-2.0,6.8,5567,0.4,2.6,-11.2
COc1cccc(NC(=O)C2CCC2)c1,-3.5,.,3604,-0.3,-5.4,.
COc1ccc2oc(C(=O)OCC(=O)N(Cc3ccccc3)C(C)(C)C)c(C)c2c1,-0.3,4.0,7089,-3.8,-9.4,7.3
CN(C)Cc1c(O)ccc2occ(C(=O)c3ccccc3)c12,3.6,0.9,22642*,1.6,2.3,0.7
CN(C)c1nc2c(c(=O)n(C)c(=O)n2C)n1Cc1ccccc1,0.9,4.3,22117*,-0.2,-2.1,-5.6
O=c1c2ccccc2nc(-c2ccccc2)n1CCCN1CCOCC1,-3.4,-1.1,16595*,-1.5,-5.1,-8.7
CCN(CC)P(=O)(Nc1ccc([N+](=O)[O-])cc1)c1c(C)nn(CCC#N)c1NC(=O)c1ccc(Cl)cc1Cl (configuration not stated),-3.2,1.3,4428,-0.7,0.0,10.8
CCOc1ccc(OCCC(=O)Nc2ccc(F)cc2C)cc1,-0.9,3.4,4531,0.3,-2.1,6.5
COc1ccc(OC)c(-n2nnnc2SCC(=O)Nc2ccc3c(c2)OCCO3)c1,-2.9,3.7,5394,1.3,-3.1,-8.1
N#Cc1ccc(COC(=O)c2ccc3c(=O)[nH]c(CN4CCOCC4)nc3c2)cc1,-0.2,-0.6,23349*,-0.3,-0.2,0.2
CC(C)C12CN3CCN(CC(C3)C1O)C2 (configuration not stated),-2.0,2.3,16737*,-1.9,-4.8,2.7
O=C1c2cccnc2C(=O)N1Cc1ccco1,1.8,-8.1,11325,0.5,3.7,-11.8
CNS(=O)(=O)c1cccc(C(=O)OCC(=O)Nc2nc(OC)cc(OC)n2)c1,-0.4,.,8512,-2.1,4.7,.
CCOc1cc(C)c(-c2onc(C(F)(F)F)c2-c2csc(C)n2)c(O)c1,-8.3,2.3,22729*,2.6,1.3,-8.7
O=C(O)CCCCCNC(=O)c1ccc(C(=O)NCCCCCC(=O)O)cc1,-2.7,2.8,4778,0.4,-0.8,4.5
CCOc1ccc(C(=O)N2CCN(c3cccc(C)c3C)CC2)cc1,-1.2,-3.3,17197*,-2.5,-5.8,2.4
Cc1cccc(OC(C)C(=O)N2CCCc3ccccc32)c1 (configuration not stated),0.5,4.9,2481,0.3,-6.8,3.4
CC(C)(C)C(=O)NC1(C(F)(F)F)N=C2SCCN2C1=O (configuration not stated),3.2,-1.4,3282,-0.3,-9.4,8.8
O=C(CN1C(=O)/C(=C\C=C\c2ccccc2)SC1=S)Nc1ccc(F)cc1,17.5,2.1,2623,33.6*,18.3,-34.3
SMILES,Anthrax LF inh2,SARS 3CLpro inh,Bead autofluor,BoNT A protease,BoNT F protease,BJeLR viability
C=C(C)CSc1nc2ncccc2[nH]1,1.0,6.7,2814,-0.1,0.8,0.9
COc1cccc(Nc2ncnc3onc(-c4ccccc4OC)c23)c1,-2.2,-2.1,4261,0.4,-1.2,-6.6
Cc1nc2ccccn2c1-c1csc(Nc2cccc(O)c2)n1,-6.9,0.2,4292,-1.2,-5.7,55.0*
CC(C)C(c1nnnn1C(C)(C)C)N1CCOCC1 (configuration not stated),-2.5,3.0,3708,0.3,-7.8,-3.0
CC(C)NS(=O)(=O)c1ccc(NC(=O)NC2CCCCC2)cc1,-1.4,-0.1,7705,0.1,-0.5,-2.1
CC(=O)N=C1C=CC(=CN(O)C(C)(C)Cc2ccccc2)C=C1,-4.0,.,2853,-0.2,7.6,-1.5
NCC12CC3CC(C1)CC(CN)(C3)C2,-3.2,3.3,23074*,-0.2,-6.8,-7.4
CC(=O)Nc1ccc(S(=O)(=O)N(C)CC(=O)OCC(=O)N(C)C2CCS(=O)(=O)C2)cc1 (configuration not stated),-12.3,.,?,-29.8,-44.7,-2.9
CC(=O)c1nc2ccccc2n1S(=O)(=O)c1ccc(Cl)cc1,-0.1,1.6,18292*,?,-13.3,-31.1
COc1c(F)c(F)c(C(=O)O)c(Nc2ccc(C)cc2)c1F,-1.4,5.5,22057*,-4.9,-5.1,0.6
O=C(CCCC(=O)N(c1ccc(F)cc1)C(C(=O)NC1CCCC1)c1ccc(O)cc1)Nc1ccccn1 (configuration not stated),-10.0,0.1,3007,-5.1,-39.1,-11.2
CC(C)C(OC(=O)c1ccco1)C(=O)NC1CCCC1 (configuration not stated),-1.3,7.0,5241,1.9,9.1,-5.2
COc1cccc2cc(C(=O)CC3(O)C(=O)N(Cc4ccccc4)c4ccccc43)c(=O)oc12 (configuration not stated),-2.8,7.5,20419*,0.2,-0.9,2.6
COc1ccc(OC)c(CNc2nc3ccccc3n2CCN2CCCCC2)c1,-2.5,-3.2,16368*,-0.2,-5.7,0.2
CC(C)CN1C(=O)c2ccc(NC(=O)c3cccs3)cc2C1=O,-0.3,-1.8,24092*,?,-1.1,-9.9
CCCCc1cc(=O)oc2c(CN3CCCC3)c(O)ccc12,-0.2,-0.3,20462*,-2.2,-3.7,2.2
CCOC(=O)C1=C(CSc2nccn2C)NC(=O)NC1c1cc(C)ccc1C (configuration not stated),2.0,-2.1,16485*,?,-2.6,4.5
CCOc1ccccc1NC(=O)/C(C#N)=C/c1cccnc1,0.5,-2.3,6005,-2.6,-3.5,-5.6
CCCNC(=O)C(Cc1ccc(I)cc1)NC(=O)c1ccc(C#N)cc1 (configuration not stated),-0.7,.,4067,-0.4,-1.4,.
CCOCCc1nnc(NC(=O)Cc2ccc(Br)cc2)s1,-0.6,-1.7,23584*,-1.6,-3.2,4.9
Cc1nc(-c2ccccc2)sc1C(=O)NN,-0.5,5.7,4706,0.7,0.7,-6.1
CCOC(=O)CN1C(=O)C(C)(C)Oc2ccc(C(=O)Nc3ccccc3OC)cc21,-1.5,-7.8,20848*,-3.5,-5.6,9.0
COc1ccccc1-c1nnc(SCc2nc3ccccc3[nH]2)n1C,1.5,-7.1,11093,2.0,1.8,-7.4

# Screening data: PubChem, several laboratories
